This note sets out measurements from PubChem BioAssay (Tox21).

Where “and” joins values, the source holds several entries; their conditions need not be identical. Identical values can stand only once. Records with an inconclusive call do not appear. A number with no mark means an inactive call. Calls of active or inactive are those of the source. The call rests on the fitted dose curve; in most records, active means well fitted curve in the direction sought with a large enough effect in the repeat runs; inconclusive means weak or mixed curves; inactive means no such curve, though single readings can be large; an effect the other way counts as inactive or inconclusive.

Experiment [1] concerns the target Cytochrome P450 2D6 (Homo sapiens) (UniProt P10635). Nature of the experiment: Cytochrome P450 Family 2 Subfamily D Member 6 (CYP2D6) small molecule antagonists: luciferase reporter qHTS assay (AID 1671196). Further: nearly all actives have a fitted effect of over 50% in size. On activity change, negative = inhibition: series mostly up to about 120 µM. In short, it runs like this: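 P450-Glo format: CYP2D6 converts a proluciferin substrate to luciferin in an NADPH-driven reaction lasting 1 h at room temperature. Light output, proportional to CYP2D6 activity, reflects interference by test chemicals.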
A general note: In a reporter assay the amount or activity of a reporter protein is the signal.

In experiment [2] the target is Cytochrome P450 2C19 (Homo sapiens) (UniProt P33261). In words: Cytochrome P450 Family 2 Subfamily C Member 19 (CYP2C19) small molecule antagonists: luciferase reporter qHTS assay (AID 1671197). Further: nearly all actives have a fitted effect of over 65% in size. On activity change, negative = inhibition: series mostly up to about 120 µM. In short, it runs like this: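 P450-Glo CYP2C19 screening system; proluciferin substrate; DMSO compound stocks; 10 min RT preincubation; NADPH regeneration, 1 h at 37C; luciferin detection reagent, 20 min RT; luminescence as RLU.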
Sequence of Cytochrome P450 2C19 (Homo sapiens) (P33261 whole entry, looked up): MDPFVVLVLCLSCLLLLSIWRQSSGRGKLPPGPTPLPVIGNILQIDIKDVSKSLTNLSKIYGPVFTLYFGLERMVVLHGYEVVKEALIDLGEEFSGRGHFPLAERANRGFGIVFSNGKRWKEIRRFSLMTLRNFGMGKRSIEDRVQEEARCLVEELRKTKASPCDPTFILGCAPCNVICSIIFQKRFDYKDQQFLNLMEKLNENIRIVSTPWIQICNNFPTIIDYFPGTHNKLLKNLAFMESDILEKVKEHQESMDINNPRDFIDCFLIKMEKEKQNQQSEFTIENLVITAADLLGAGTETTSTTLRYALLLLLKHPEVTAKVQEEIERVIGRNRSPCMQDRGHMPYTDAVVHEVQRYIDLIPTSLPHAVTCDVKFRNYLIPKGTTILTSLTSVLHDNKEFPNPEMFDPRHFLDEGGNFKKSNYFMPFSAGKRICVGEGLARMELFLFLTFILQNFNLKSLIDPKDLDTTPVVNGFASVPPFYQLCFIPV

Experiment [3] deals with Cytochrome P450 2C9 (Homo sapiens) (UniProt P11712). Nature of the experiment: Cytochrome P450 Family 2 Subfamily C Member 9 (CYP2C9) small molecule antagonists: luciferase reporter qHTS assay (AID 1671198). Further: nearly all actives have a fitted effect of over 50% in size. On activity change, negative = inhibition: series mostly up to about 120 µM. In short, it runs like this:
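P450-Glo proluciferin substrate with CYP2C9 enzyme; 10 min RT preincubation, then NADPH regeneration 1 h at 37C; luciferin detection reagent 20 min RT, luminescence in relative luminescence units.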

The target of experiment [4] is Cytochrome P450 1A2 (Homo sapiens) (UniProt P05177). In words: Cytochrome P450 Family 1 Subfamily A Member 2 (CYP1A2) small molecule antagonists: luciferase reporter qHTS assay (AID 1671199). Further: nearly all actives have a fitted effect of over 50% in size. On activity change, negative = inhibition: series mostly up to about 120 µM. In short, it runs like this:
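Inhibition of CYP1A2 conversion of proluciferin to luciferin, detected by luminescence. Reaction run 1 h at room temperature with NADPH regeneration after brief compound preincubation.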

Experiment [5] concerns the target Voltage-gated inwardly rectifying potassium channel KCNH2 (Homo sapiens) (UniProt Q12809). In words: Human Ether-a-go-go-Related Gene (hERG) channel small molecule antagonists: fluorescence cell-based qHTS assay (AID 1671200). Further: nearly all actives have a fitted effect of over 50% in size.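 On activity change, negative = inhibition: hERG-expressing U2OS cells given a thallium stimulus after FluxOR II dye loading; series mostly up to about 77 µM.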 In short, it runs like this: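 hERG-U2OS cells plated overnight at 37 C, loaded with FluxOR II dye 1 h at RT in dark; after 10 min, thallium stimulus added. Fluorescence (480/540 nm) read kinetically for 2 min at 1 s intervals.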

Experiment [6] concerns the target Cytochrome P450 3A4 (Homo sapiens) (UniProt P08684). In words: Cytochrome P450 Family 3 Subfamily A Member 4 (CYP3A4) small molecule antagonists: luciferase reporter qHTS assay (AID 1671201). Further: nearly all actives have a fitted effect of over 50% in size. On activity change, negative = inhibition: series mostly up to about 120 µM. The gist of the method:
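P450-Glo CYP3A4 luminescent assay: compounds preincubated 10 min at room temperature with enzyme and proluciferin substrate, NADPH regeneration added, 1 h room-temperature reaction, stopped with luciferin detection reagent; luminescence read after 20 min. Ketoconazole positive control.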
On the % scale 0 is the no-effect control and ±100 the full control effect; potency means the concentration at half of the fitted maximal effect.

Sequence of Cytochrome P450 3A4 (Homo sapiens) (P08684 whole entry, looked up): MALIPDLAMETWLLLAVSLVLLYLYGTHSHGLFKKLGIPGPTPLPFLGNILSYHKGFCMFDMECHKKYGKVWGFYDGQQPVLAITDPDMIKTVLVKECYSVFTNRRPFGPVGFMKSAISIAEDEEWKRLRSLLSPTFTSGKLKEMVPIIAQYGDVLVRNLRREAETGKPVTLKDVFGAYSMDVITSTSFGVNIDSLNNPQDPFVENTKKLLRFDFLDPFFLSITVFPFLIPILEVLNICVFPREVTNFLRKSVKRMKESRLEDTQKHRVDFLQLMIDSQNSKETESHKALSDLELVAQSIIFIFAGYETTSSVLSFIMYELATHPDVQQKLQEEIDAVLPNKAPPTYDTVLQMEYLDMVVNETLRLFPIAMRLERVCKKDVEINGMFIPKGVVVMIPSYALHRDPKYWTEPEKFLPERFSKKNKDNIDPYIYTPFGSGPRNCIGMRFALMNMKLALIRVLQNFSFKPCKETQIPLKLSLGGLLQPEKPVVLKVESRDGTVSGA
Sequence of Cytochrome P450 2C9 (Homo sapiens) (P11712 whole entry, looked up): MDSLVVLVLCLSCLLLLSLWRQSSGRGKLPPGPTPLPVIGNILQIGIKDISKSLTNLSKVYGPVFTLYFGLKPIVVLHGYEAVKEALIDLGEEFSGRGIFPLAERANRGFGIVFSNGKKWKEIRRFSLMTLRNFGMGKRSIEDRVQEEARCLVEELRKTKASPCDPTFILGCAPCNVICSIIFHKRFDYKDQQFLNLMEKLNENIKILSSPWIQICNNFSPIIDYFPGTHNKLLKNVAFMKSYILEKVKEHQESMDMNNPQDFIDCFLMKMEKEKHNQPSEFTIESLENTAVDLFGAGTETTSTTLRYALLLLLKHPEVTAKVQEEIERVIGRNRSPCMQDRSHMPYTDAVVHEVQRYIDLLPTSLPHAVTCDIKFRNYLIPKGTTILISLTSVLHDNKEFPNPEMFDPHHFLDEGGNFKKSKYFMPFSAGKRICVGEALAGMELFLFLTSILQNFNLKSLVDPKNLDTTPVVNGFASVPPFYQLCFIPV
Sequence of Cytochrome P450 1A2 (Homo sapiens) (P05177 whole entry, looked up): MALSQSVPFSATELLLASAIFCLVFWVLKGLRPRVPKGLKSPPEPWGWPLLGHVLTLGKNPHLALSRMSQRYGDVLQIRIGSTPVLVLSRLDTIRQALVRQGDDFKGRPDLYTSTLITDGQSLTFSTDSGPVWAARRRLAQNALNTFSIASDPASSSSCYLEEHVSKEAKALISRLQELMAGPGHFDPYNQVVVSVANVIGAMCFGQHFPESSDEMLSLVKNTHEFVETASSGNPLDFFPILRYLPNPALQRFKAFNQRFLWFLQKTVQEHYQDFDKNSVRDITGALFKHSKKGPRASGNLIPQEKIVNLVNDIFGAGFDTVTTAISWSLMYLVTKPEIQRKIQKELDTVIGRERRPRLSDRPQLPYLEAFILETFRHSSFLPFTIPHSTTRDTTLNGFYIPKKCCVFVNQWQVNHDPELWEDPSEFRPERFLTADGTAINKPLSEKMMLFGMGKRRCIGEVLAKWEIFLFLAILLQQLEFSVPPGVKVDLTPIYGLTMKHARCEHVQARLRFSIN
Sequence of Cytochrome P450 2D6 (Homo sapiens) (P10635 whole entry, looked up): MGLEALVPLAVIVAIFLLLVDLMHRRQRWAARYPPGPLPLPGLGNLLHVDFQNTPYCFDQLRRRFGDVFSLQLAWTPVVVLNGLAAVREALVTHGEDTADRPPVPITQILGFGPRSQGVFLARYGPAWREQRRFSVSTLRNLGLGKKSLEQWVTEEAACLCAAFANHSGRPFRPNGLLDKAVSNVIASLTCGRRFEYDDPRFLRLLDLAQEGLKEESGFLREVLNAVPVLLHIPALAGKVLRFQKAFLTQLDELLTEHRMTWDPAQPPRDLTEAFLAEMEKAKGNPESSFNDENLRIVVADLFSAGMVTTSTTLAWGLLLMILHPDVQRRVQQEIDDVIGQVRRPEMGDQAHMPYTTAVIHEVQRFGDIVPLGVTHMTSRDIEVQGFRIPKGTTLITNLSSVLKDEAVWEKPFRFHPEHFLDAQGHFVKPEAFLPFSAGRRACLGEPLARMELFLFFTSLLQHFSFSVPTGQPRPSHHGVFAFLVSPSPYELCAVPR
Sequence of Voltage-gated inwardly rectifying potassium channel KCNH2 (Homo sapiens) (Q12809 whole entry, looked up): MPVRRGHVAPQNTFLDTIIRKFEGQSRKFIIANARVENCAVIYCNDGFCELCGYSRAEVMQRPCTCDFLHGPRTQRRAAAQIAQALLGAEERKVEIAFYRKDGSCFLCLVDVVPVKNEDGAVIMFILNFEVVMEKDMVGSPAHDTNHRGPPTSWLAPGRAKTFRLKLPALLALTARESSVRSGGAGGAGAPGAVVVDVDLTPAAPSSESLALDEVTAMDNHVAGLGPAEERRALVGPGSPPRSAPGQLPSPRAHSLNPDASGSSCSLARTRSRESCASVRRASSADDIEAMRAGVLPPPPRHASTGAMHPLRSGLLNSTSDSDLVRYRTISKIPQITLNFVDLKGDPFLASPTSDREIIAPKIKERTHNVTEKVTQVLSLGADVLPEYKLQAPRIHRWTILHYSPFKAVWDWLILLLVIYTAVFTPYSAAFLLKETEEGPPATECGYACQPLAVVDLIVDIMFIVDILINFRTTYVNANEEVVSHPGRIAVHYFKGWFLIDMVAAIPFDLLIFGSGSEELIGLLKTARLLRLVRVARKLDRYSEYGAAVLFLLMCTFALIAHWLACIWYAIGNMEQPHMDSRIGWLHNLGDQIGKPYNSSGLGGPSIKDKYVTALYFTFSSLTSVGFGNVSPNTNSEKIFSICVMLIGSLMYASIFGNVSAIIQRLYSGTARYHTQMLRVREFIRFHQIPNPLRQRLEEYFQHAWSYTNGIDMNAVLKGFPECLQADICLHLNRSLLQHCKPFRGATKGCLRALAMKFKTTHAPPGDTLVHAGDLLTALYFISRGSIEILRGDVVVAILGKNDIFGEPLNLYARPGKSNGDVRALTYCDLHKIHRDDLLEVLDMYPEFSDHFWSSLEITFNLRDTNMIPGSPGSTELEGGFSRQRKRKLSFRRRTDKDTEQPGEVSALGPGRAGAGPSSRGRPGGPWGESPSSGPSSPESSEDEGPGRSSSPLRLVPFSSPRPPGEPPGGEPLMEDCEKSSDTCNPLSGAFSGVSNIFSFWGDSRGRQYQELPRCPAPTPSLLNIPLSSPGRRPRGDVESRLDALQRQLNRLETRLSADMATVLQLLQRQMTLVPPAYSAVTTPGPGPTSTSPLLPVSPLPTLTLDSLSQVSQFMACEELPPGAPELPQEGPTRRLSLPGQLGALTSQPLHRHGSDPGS

Regarding `C=C1CCC2CC1C2(C)C` (stereo unspecified), the Potency result in experiment [1], in experiment [2], in experiment [3], in experiment [4], in experiment [5] and in experiment [6] was “inactive” each time.
Consider `CCCC(=O)C(=O)O`, for which the Potency in experiment [1] was 35.6 µM (active). In addition, the Potency entry in experiment [2], in experiment [3], in experiment [5] and in experiment [6] was “inactive” in each case.
Regarding `O=[N+]([O-])c1cc(C2CCCCC2)c(O)c([N+](=O)[O-])c1`, the Potency in experiment [1] was 31.6 µM (active); in experiment [2], 39.8 µM (active); in experiment [3] it was 8.91 µM (active). Also, the Potency entry in experiment [5] and in experiment [6] was “inactive” each time.
With `C[C@]12CC[C@@H]3c4ccc(O)cc4CC[C@H]3[C@@H]1CC[C@@H]2OC(=O)CCC1CCCC1`, the Potency result in experiment [1], in experiment [5] and in experiment [6] was “inactive” in each case. The Potency is 14.2 µM (active) in experiment [2]; 17.8 µM (active) and 17.4 µM (active) in experiment [3]; 17.8 µM (active) in experiment [4].
On to `C/C=C\C/C=C/CCCCCCCCOC(C)=O`, for which the Potency was 39.9 µM (active) in experiment [1]; 15.9 µM (active) in experiment [2]; 12.6 µM (active) in experiment [3]; 31.7 µM (active) in experiment [4]; 15.9 µM (active) in experiment [6].
As for `CCOC(=O)[C@H](CCc1ccccc1)N[C@@H](C)C(=O)N(CC(=O)O)C1Cc2ccccc2C1`, the Potency entry in experiment [1] and in experiment [5] was “inactive” each time. The figures for the Potency in experiment [2] and in experiment [3] were 6.92 µM (active) and 15.5 µM (active), respectively.
Regarding `CCC(OCCCOC)OC(C)=O` (stereo unspecified), the Potency entry in experiment [1], in experiment [2], in experiment [3], in experiment [5] and in experiment [6] was “inactive” in each case. Besides, the Potency in experiment [4] was 36.4 µM (active).
Turning to `CCc1ccccc1`, the Potency result in experiment [1], in experiment [2], in experiment [3], in experiment [5] and in experiment [6] was “inactive” in each case.
For the compound `C=C(C)[C@@H]1CCC2=CCC[C@@H](C)[C@]2(C)C1`, the Potency entry in experiment [1], in experiment [4] and in experiment [5] was “inactive” in each case. Moreover, the Potency in experiment [2] was 11.2 µM (active); in experiment [3] it was 63.3 µM (active); in experiment [6], 71 µM (active).
Consider `C=CCc1ccccc1OCC(O)CNC(C)C` (stereo unspecified), for which the Potency in experiment [1] is 5.49 µM (active); in experiment [4], 12.3 µM (active). In addition, the Potency entry in experiment [2], in experiment [3], in experiment [5] and in experiment [6] was “inactive” in each case.
On to `O=C(O)CCC(=O)C(=O)O`, for which the Potency in experiment [1] is 71 µM (active). The Potency result in experiment [2], in experiment [3], in experiment [4] and in experiment [6] was “inactive” throughout.
With `O=C(/C=C/c1ccccc1)OCCc1ccccc1`, the Potency result in experiment [1] and in experiment [6] was “inactive” throughout. Also, the Potency in experiment [2] is 20 µM (active); in experiment [3], 25.2 µM (active); in experiment [4] it was 6.33 µM (active).
Turning to `CCCCC(CC)CN` (stereo unspecified), in experiment [1], the Potency is 36.2 µM (active). Further, the Potency result in experiment [2], in experiment [3], in experiment [5] and in experiment [6] was “inactive” each time.
As to `CC(C)=CCC/C(C)=C/CC/C(C)=C/CCC(=O)OC/C=C(\C)CCC=C(C)C`, the Potency entry in experiment [1], in experiment [2], in experiment [3], in experiment [4], in experiment [5] and in experiment [6] was “inactive” throughout.
Regarding `C[C@@H]1CC(=O)NN=C1c1ccc(NN=C(C#N)C#N)cc1`, the Potency result in experiment [1], in experiment [4] and in experiment [6] was “inactive” each time. For the same compound, the Potency in experiment [2] is 17.4 µM (active); in experiment [3], 1.38 µM (active) and 1.23 µM (active).
Consider `OCCOCC#CCOCCO`, for which the Potency result in experiment [1], in experiment [2], in experiment [3], in experiment [4], in experiment [5] and in experiment [6] was “inactive” each time.
Regarding `COC(=O)CS`, the Potency result in experiment [1], in experiment [2], in experiment [3], in experiment [5] and in experiment [6] was “inactive” in each case.
Turning to `NCCNCCO`, the Potency in experiment [1] was 28.6 µM (active). Besides, the Potency result in experiment [2], in experiment [3], in experiment [4], in experiment [5] and in experiment [6] was “inactive” throughout.
For the compound `COc1ccccc1N1CCN(CCCCNC(=O)c2ccc(-c3ccc(C(C)=O)cc3)cc2)CC1`, the Potency was 2.19 µM (active) in experiment [1] and 3.79 µM (active) in experiment [5]. Further, the Potency result in experiment [2], in experiment [3], in experiment [4] and in experiment [6] was “inactive” throughout.
In the case of `COC(=O)CCS`, the Potency result in experiment [1], in experiment [3], in experiment [5] and in experiment [6] was “inactive” each time. In experiment [2], the Potency is 70.4 µM (active).
As for `CC(C)(C)C(=O)C(=O)O`, the Potency entry in experiment [1], in experiment [2], in experiment [3], in experiment [4], in experiment [5] and in experiment [6] was “inactive” in each case.
As to `CC(CN(C)C)C(C)(O)Cc1ccc(Cl)cc1` (stereo unspecified), the Potency in experiment [1] is 6.17 µM (active). The Potency entry in experiment [2], in experiment [3], in experiment [4] and in experiment [6] was “inactive” each time.
For `CCCCN(CCN(CCCC)C(=O)N1CCOCC1)C(=O)N1CCOCC1`, the Potency result in experiment [1], in experiment [2], in experiment [4] and in experiment [5] was “inactive” in each case.
On to `Brc1cc2ccccc2c2ccccc12`, for which the Potency entry in experiment [1] and in experiment [5] was “inactive” each time. Also, the Potency in experiment [2] is 40.2 µM (active); in experiment [4], 0.32 µM (active).
Consider `Cc1cc(=O)c2c(O)c3c(O)cc(=O)c4c3c3c(cc(O)c1c23)C(C)(C)C=4O`, for which the activity change, negative = inhibition in experiment [1] was -16.7% [at 23.6 µM]; in experiment [5], -4.56% [at 15.8 µM]. The Potency entry in experiment [2] and in experiment [4] was “inactive” in each case.
`NC1[C@H]2CN(c3nc4c(cc3F)c(=O)c(C(=O)O)cn4-c3ccc(F)cc3F)C[C@@H]12` (stereo partly specified): the Potency entry in experiment [1], in experiment [2], in experiment [4], in experiment [5] and in experiment [6] was “inactive” throughout.
Take `CCOC(=O)c1ccc(I)cc1`: the Potency entry in experiment [1], in experiment [5] and in experiment [6] was “inactive” each time. The Potency in experiment [2] was 80.4 µM (active); in experiment [4], 10.1 µM (active).
Take `C=C(C)C(=O)OCCOCCOC(=O)C(=C)C`: the Potency entry in experiment [1], in experiment [5] and in experiment [6] was “inactive” in each case. In addition, the results for the Potency in experiment [2] and in experiment [4] were 8.94 µM (active) and 15.9 µM (active), respectively.
In the case of `O=C1c2ccccc2C(=O)C1c1ccc(Br)cc1`, the Potency result in experiment [1], in experiment [5] and in experiment [6] was “inactive” in each case. Moreover, the Potency in experiment [2] is 1.55 µM (active); in experiment [3], 3.47 µM (active).
Regarding `CC(=O)[C@H]1[C@H](C#N)C[C@H]2[C@@H]3CC=C4C[C@@H](O)CC[C@]4(C)[C@H]3CC[C@@]21C`, the Potency result in experiment [1], in experiment [2], in experiment [4], in experiment [5] and in experiment [6] was “inactive” throughout.
